Assay results as given in PubChem BioAssay (NCATS).
Results filed as inconclusive are left out. Calls of active or inactive are those of the source. Calls come from the whole dose curve; as a rule, active = well fitted curve in the direction sought with a large enough effect; inconclusive = small, poorly fitted or top-dose-only effect, or another doubt; inactive = no such curve, though single readings can be large; an effect the other way counts as inactive or inconclusive.

Tests used:
NIH3T3 = assay: qHTS assay to identify novel small-molecules to repurpose for Merkel cell carcinoma treatment (AID 1296009); settings: MCC and control cell lines, CellTiter-Glo viability, 72 h; at 44.8 µM (top of the series) unless noted; note: nearly all actives have a fitted effect of over 60% in size
How it was run: (§1)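 Cells were incubated with compound for 72 hr at 37 degree celsius before CellTiter-Glo addition. Luminescence was normalized with no-cell wells as full cytotoxicity and DMSO as baseline.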

C33A = assay: Primary qHTS to identify gynecologic anti-cancer compounds using libraries of approved drugs and bioactive compounds (AID 1345084); settings: Gynecologic cancer cell panel viability, ATPlite luminescence, 48 h; series mostly up to 57.5 µM; note: % is set by controls: 0 for no effect and ±100 for the full control effect; nearly all actives have a fitted effect of over 55% in size
How it was run: (§2)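 Cells, 1,000 per well, were allowed to settle for 16 h at 37 C before compound addition. Five concentrations were tested for 48 h, and viability was read by ATPlite luminescence after 15 min at room temperature.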

CAOV3 = assay: as above; settings: Gynecologic cancer cell panel viability, ATPlite luminescence, 48 h; series mostly up to 57.5 µM
How it was run: as §2

CASKI = assay: as above; settings: Gynecologic cancer cell panel viability, ATPlite luminescence, 48 h; series mostly up to 57.5 µM
How it was run: as §2

Es-2 = assay: as above; settings: Gynecologic cancer cell panel viability, ATPlite luminescence, 48 h; series mostly up to 57.5 µM
How it was run: as §2

HeLa = assay: as above; settings: Gynecologic cancer cell panel viability, ATPlite luminescence, 48 h; series mostly up to 57.5 µM
How it was run: as §2

Hek293T [1] = assay: as above; settings: Gynecologic cancer cell panel viability, ATPlite luminescence, 48 h, control line for the selectivity index; series mostly up to 57.5 µM
How it was run: as §2

JEG-3 = assay: as above; settings: Gynecologic cancer cell panel viability, ATPlite luminescence, 48 h; series mostly up to 57.5 µM
How it was run: as §2

HEK293T [2] = assay: qHTS assay to identify novel small-molecules to repurpose for Merkel cell carcinoma treatment (AID 1296009); settings: MCC and control cell lines, CellTiter-Glo viability, 72 h; at 44.8 µM (top of the series) unless noted; note: nearly all actives have a fitted effect of over 60% in size
How it was run: as §1

Cc1ncc(Cl)cc1NCc1ccc(C(=O)NC(CC2CCCC2)C(=O)NC2CC2)s1 (stereo not given)
inactive: outcome (NIH3T3) | Potency (C33A) | Potency (CAOV3) | outcome (CASKI) | Potency (Es-2) | Potency (HeLa) | Potency (Hek293T [1]) | Potency (JEG-3)

CC(C)=C1C[C@@]2(C)C(=CC1=O)CC[C@@H](O)[C@@H]2C
inactive: outcome (HEK293T [2]) | Potency (C33A) | outcome (CASKI) | Potency (Es-2) | Potency (HeLa) | Potency (Hek293T [1]) | Potency (JEG-3)

CC1=C[C@H](O)[C@H]2C(C)(C)CCC[C@]2(C)[C@@]1(O)CO
inactive: outcome (NIH3T3) | Potency (C33A) | Potency (CAOV3) | outcome (CASKI) | Potency (Es-2) | Potency (HeLa) | Potency (Hek293T [1]) | Potency (JEG-3)

CC(O)C1NC(=O)C2CCCN2C1=O (stereo not given)
inactive: outcome (HEK293T [2]) inactive [at 92 µM] | Potency (C33A) | Potency (CAOV3) | outcome (CASKI) | Potency (Es-2) | Potency (HeLa) | Potency (JEG-3)

C=C(C(=O)O)[C@H]1C[C@]2(C)C(=O)CC[C@]23O[C@H]1C[C@@H]3C
inactive: outcome (NIH3T3) | Potency (C33A) | Potency (CAOV3) | outcome (CASKI) | Potency (Es-2) | Potency (HeLa) | Potency (Hek293T [1]) | Potency (JEG-3)

CC1CCC23COC(=O)C2=CC(O)CC3C1(C)CCc1ccoc1 (stereo not given)
inactive: outcome (HEK293T [2]) | Potency (C33A) | outcome (CASKI) | Potency (Es-2) | Potency (HeLa) | Potency (Hek293T [1]) | Potency (JEG-3)

C=C1C(O)CC2C(C(=O)O)=COC(O[C@@H]3O[C@H](COC(=O)c4ccc(O)cc4)[C@@H](O)[C@H](O)[C@H]3O)C12 (stereo not given in full)
inactive: outcome (NIH3T3) inactive [at 17.4 µM] | Potency (C33A) | Potency (CAOV3) | outcome (CASKI) | Potency (Es-2) | Potency (HeLa) | Potency (Hek293T [1]) | Potency (JEG-3)

C[C@@H]1O[C@@H](O[C@H]2[C@H](OC(=O)[C@]34CCC(C)(C)C[C@H]3C3=CCC5[C@@]6(C)C[C@@H](O)[C@@H](O[C@@H]7O[C@H](CO)[C@@H](O)[C@H](O)[C@H]7O)[C@@](C)(CO)C6[C@H](O)C[C@@]5(C)[C@]3(C)CC4)OC[C@H](O)[C@@H]2O)[C@H](O)[C@H](O[C@@H]2OC[C@](O)(CO)[C@H]2O)[C@H]1O[C@@H]1OC[C@@H](O)[C@H](O[C@H]2O[C@H](C)[C@@H](O)[C@H](O)[C@@H]2O)[C@H]1O (stereo not given in full)
inactive: outcome (NIH3T3) inactive [at 9.27 µM] | activity change, negative = cytotoxicity (C33A) 7.61% [at 6.55 µM] | activity change, negative = cytotoxicity (CAOV3) 0.345% [at 6.55 µM] | activity change, negative = cytotoxicity (CASKI) 0.644% [at 6.55 µM] | activity change, negative = cytotoxicity (Es-2) -2.14% [at 6.55 µM] | activity change, negative = cytotoxicity (HeLa) 14.1% [at 6.55 µM] | activity change, negative = cytotoxicity (Hek293T [1]) 4.59% [at 6.55 µM] | activity change, negative = cytotoxicity (JEG-3) 14.8% [at 6.55 µM]

CC1(C)OC(=O)CC(O)C2(C)C1CC(=O)C1(C)C2C(O)CC2(C)C(c3ccoc3)OC(=O)C3OC321 (stereo not given)
inactive: outcome (HEK293T [2]) inactive [at 17.4 µM] | Potency (C33A) | outcome (CASKI) | Potency (Es-2) | Potency (HeLa) | Potency (Hek293T [1]) | Potency (JEG-3)

C/C=C/C=C/C=C/C(=O)O[C@@H]1C=C(CO)[C@](O)(CO)[C@@]2(C)CCCC(C)(C)[C@H]12
inactive: outcome (NIH3T3) | Potency (C33A) | Potency (CAOV3) | outcome (CASKI) | Potency (Es-2) | Potency (HeLa) | Potency (Hek293T [1]) | Potency (JEG-3)

CCOC(=O)C(CCc1ccccc1)NC1CCCN2CCCC(C(=O)O)N2C1=O (stereo not given)
inactive: outcome (HEK293T [2]) | Potency (C33A) | Potency (CAOV3) | Potency (Es-2) | Potency (HeLa) | Potency (Hek293T [1]) | Potency (JEG-3)

COC(=O)C1C(O)CCC2CN3CCc4c([nH]c5ccccc45)C3CC21 (stereo not given)
inactive: outcome (HEK293T [2]) | Potency (C33A) | Potency (CAOV3) | Potency (Es-2) | Potency (HeLa) | Potency (Hek293T [1]) | Potency (JEG-3)

CN(C)C(=O)C(O)C(Cc1ccccc1)NC(=O)c1cc2cc(Cl)ccc2[nH]1 (stereo not given)
inactive: outcome (HEK293T [2]) | Potency (C33A) | Potency (CAOV3) | outcome (CASKI) | Potency (Es-2) | Potency (HeLa) | Potency (JEG-3)

C/C(=C\CCC(C)C1CC(O)C2(C)C3CCC4C(C)(C)C(OC5OCC(O)C(O)C5O)CCC45CC35CC(O)C12C)C(=O)O (stereo not given)
inactive: outcome (NIH3T3) inactive [at 17.4 µM] | Potency (C33A) | Potency (CAOV3) | outcome (CASKI) | Potency (Es-2) | Potency (HeLa) | Potency (Hek293T [1]) | Potency (JEG-3)

O=C(/C=C/c1ccc(O)cc1)OC[C@H]1O[C@H](O[C@@]2(CO)O[C@@H](CO)[C@H](O)[C@H]2O)[C@H](O)[C@@H](O)[C@@H]1O
inactive: outcome (HEK293T [2]) inactive [at 17.4 µM] | Potency (C33A) | outcome (CASKI) | Potency (Es-2) | Potency (HeLa) | Potency (Hek293T [1]) | Potency (JEG-3)

CC1=C2C3OC(=O)C(C)C3(O)CCC2(C)CCC1 (stereo not given)
inactive: outcome (NIH3T3) | Potency (C33A) | Potency (CAOV3) | outcome (CASKI) | Potency (Es-2) | Potency (HeLa) | Potency (Hek293T [1]) | Potency (JEG-3)

C/C=C(\C)C1C(C)=CC2CCC(OS(=O)(=O)O)C(C)C2C1/C=C/C=C/C(=O)O (stereo not given)
inactive: outcome (HEK293T [2]) inactive [at 17.4 µM] | Potency (C33A) | Potency (CAOV3) | outcome (CASKI) | Potency (Es-2) | Potency (HeLa) | Potency (Hek293T [1]) | Potency (JEG-3)

COC(=O)[C@H](Cc1ccc([N+](=O)[O-])cc1)NC(=O)c1cccc2ccccc12
inactive: outcome (HEK293T [2]) | Potency (C33A) | outcome (CASKI) | Potency (Es-2) | Potency (HeLa) | Potency (Hek293T [1]) | Potency (JEG-3)
